Test results as given in the supplement of paper PMC6992640.
± gives the standard deviation of the averaged measurements.

Tests used:
Assay in all cases: cell viability (% of vehicle); higher = less cytotoxic
Details in all cases: 10 µM; 72 h
HCI01 = test system: HCI01 (cells of a triple-negative basal-like breast cancer xenograft)
HCI03 = test system: HCI03 (cells of an ER-positive luminal breast cancer xenograft)
HCI09 = test system: HCI09 (cells of a triple-negative luminal androgen receptor type breast cancer xenograft)
HCI11 = test system: HCI11 (cells of an ER-positive luminal breast cancer xenograft)
HCI13 = test system: HCI13 (cells of an ER-positive luminal breast cancer xenograft)
HCI16 = test system: HCI16 (cells of a triple-negative basal-like breast cancer xenograft)
UCD52 = test system: UCD52 (cells of a triple-negative basal-like breast cancer xenograft)
WHIM2 = test system: WHIM2 (cells of a triple-negative basal-like breast cancer xenograft)
WHIM30 = test system: WHIM30 (cells of a triple-negative basal-like breast cancer xenograft)
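Further: PDX cells carrying CMV promoter-driven luciferase, viability read as total photon flux per second by IVIS imaging following D-luciferin, vehicle control 0.1% DMSO.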

Row | Compound | cell viability (HCI01) | cell viability (HCI03) | cell viability (HCI09) | cell viability (HCI11) | cell viability (HCI13) | cell viability (HCI16) | cell viability (UCD52) | cell viability (WHIM2) | cell viability (WHIM30)
1 | CO/N=C(\C(=O)N[C@@H]1C(=O)N2C(C(=O)O)=C(CSc3nc(=O)c(O)nn3C)CS[C@H]12)c1csc(N)n1 [Ceftriaxone Sodium Trihydrate] | 148 ± 45 | 111 | 98.6 ± 26 | 101 | 77.6 ± 1.9 | 125 | 106 ± 1.4 | 130 ± 13 | 109 ± 2.1
2 | O=C(CS(=O)Cc1ccco1)NCC=CCOc1cc(CN2CCCCC2)ccn1 (stereo not drawn) [Lafutidine] | 137 ± 32 | 136 | 107 ± 3.1 | 108 | 190 ± 46 | 119 | 89.1 ± 3.8 | 88.6 ± 19 | 114 ± 2
3 | CCCN(CCC)C(=O)C1=Cc2ccc(-c3ccc(C(=O)N4CCCC4)cc3)cc2NC(=N)C1 [Motolimod (VTX-2337)] | 100 ± 41 | 97.5 | 32.1 ± 0.89 | 63.6 | 76.6 ± 7 | 105 | 66 ± 3.8 | 71 ± 15 | 100 ± 12
4 | CN(C)NN=C1N=CN=C1C(N)=O [Dacarbazine] | 122 ± 9.3 | 92.9 | 110.4 ± 0.52 | 93.5 | 120 ± 16 | 82.7 | 107 ± 8 | 80.3 ± 24 | 118 ± 25
5 | CCCSc1ccc2nc(NC(=O)OC)[nH]c2c1 [Albendazole] | 166 ± 38 | 131 | 172 ± 35 | 93.6 | 127 ± 10 | 160 | 95.4 ± 25 | 123 ± 28 | 
6 | Cc1ccc(C(=O)c2cc(O)c(O)c([N+](=O)[O-])c2)cc1 [Tolcapone] | 70.6 ± 40 | 52.5 | 14.6 ± 1.4 | 57.5 | 64.16 ± 0.48 | 84.2 | 71.6 ± 18 | 117 ± 26 | 120 ± 7.5
7 | CC(C(=O)O)c1ccc2c(c1)Cc1cccnc1O2 (stereo not drawn) [Pranoprofen] | 113 ± 13 | 128 | 93.6 ± 16 | 78.6 | 123 ± 16 | 125 | 98.8 ± 19 | 110 ± 3.3 | 111 ± 22
8 | Cl.NC(N)=NC(=O)Cc1c(Cl)cccc1Cl [Guanfacine hydrochloride] | 117 ± 15 | 97.6 | 82.1 ± 9.4 | 86.2 | 107 ± 6.5 | 94.4 | 93.2 ± 6 | 102 ± 9.9 | 132 ± 19
9 | Nc1cc(C(Cl)=C(Cl)Cl)c(S(N)(=O)=O)cc1S(N)(=O)=O [Clorsulon] | 107 ± 17 | 108 | 125 ± 47 | 106 | 194 ± 11 | 169 | 116 ± 11 | 112 ± 14 | 152 ± 7.4
10 | NCCCCC(NC(CCc1ccccc1)C(=O)O)C(=O)N1CCCC1C(=O)O.O.O (stereo not drawn) [Lisinopril dihydrate] | 98.2 ± 20 | 137 | 106 ± 19 | 113 | 113 ± 3.5 | 130 | 105 ± 0.53 | 94 ± 22 | 150 ± 8.1
11 | CC1(O)CC(c2nc(-c3ccc4ccc(-c5ccccc5)nc4c3)c3c(N)nccn23)C1 (stereo not drawn) [Linsitinib] | 112 ± 1.2 | 109 | 73.3 ± 39 | 76.3 | 38.6 ± 4 | 127 | 71.6 ± 2.8 | 102 ± 11 | 126 ± 12
12 | O=C(O)c1cccnc1Nc1cccc(C(F)(F)F)c1 [Niflumic acid] | 135 ± 48 | 149 | 58.9 ± 21 | 68.8 | 125 ± 2.6 | 130 | 75.3 ± 5.3 | 105 ± 14 | 122 ± 2
13 | CCCCOc1cc(C(=O)NCCN(CC)CC)c2ccccc2n1.Cl [Dibucaine (Cinchocaine) HCl] | 124 ± 13 | 154 | 92.3 ± 9.3 | 103 | 116 ± 5.1 | 101 | 68 ± 3.4 | 96.4 ± 5.9 | 109 ± 4.7
14 | O=C(O)c1ccccc1O [Salicylic acid] | 106 ± 7.3 | 114 | 138 ± 62 | 116 | 99.1 ± 7 | 98.3 | 120 ± 16 | 95.1 ± 13 | 118 ± 23
15 | Nc1nc(=O)c2ncn(CCC(CO)CO)c2[nH]1 [Penciclovir] | 115 ± 28 | 140 | 92.4 ± 6.6 | 95.3 | 84.4 ± 9.1 | 130 | 110 ± 5.5 | 123 ± 34 | 99.7 ± 8.5
16 | O=C(O)/C=C/c1ccc(O)c(O)c1 [Caffeic acid] | 88 ± 6.6 | 115 | 107 ± 24 | 93.3 | 89.9 ± 9.4 | 137 | 97.2 ± 6 | 86.5 ± 20 | 89.4 ± 2.4
17 | CC(C)CC(N)=O [Isovaleramide] | 103 ± 22 | 132 | 97.6 ± 3.4 | 98.5 | 104 ± 13 | 94.6 | 99.9 ± 2 | 98.5 ± 13 | 96.1 ± 7.9
18 | C[N+](C)(C)CCOC(N)=O.[Cl-] [Carbamoylcholine chloride] | 108 ± 11 | 120 | 89.4 ± 1.1 | 71.4 | 112 ± 4.6 | 124 | 95.6 ± 2.4 | 127 ± 7 | 98.9 ± 1.4
19 | CCC1(c2ccccc2)C(=O)NCNC1=O [Primidone] | 78.1 ± 54 | 162 | 105 ± 2.9 | 90.6 | 134.7 ± 0.7 | 121 | 85.1 ± 8.9 | 100 ± 33 | 
20 | CCCCC1C(=O)N(c2ccccc2)N(c2ccccc2)C1=O [Phenylbutazone] | 89.4 ± 24 | 129 | 86.7 ± 11 | 97.2 | 127.3 ± 0.28 | 120 | 88.9 ± 1.4 | 89 ± 23 | 119 ± 3.8
